High-throughput results as filed in PubChem BioAssay.
Shown are actives, neighbours in structure and some others; about 2% of the full set was active somewhere.
A3A deaminase = APOBEC3A ssDNA deaminase inhibitors, primary screen, selectivity assay for APOBEC3G inhibitor project, biochemical, FAM/TAMRA oligo cleavage fluorescence | DNA dC->dU-editing enzyme APOBEC-3A (Homo sapiens), P31941 | hit rate 0.41% among 330,000 | inhibition, % at 20 µM | recombinant A3A, FAM/TAMRA ssDNA deamination fluorescence | AID 493011, 2011;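 active = at least 40% inhibition at 20 µM here, with at most 30% in a related deaminase screen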;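 also: plate controls were A3A with DMSO for no effect and wells lacking A3A enzyme for full effect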
APOBEC3G inh = APOBEC3G DNA deaminase inhibitors, primary screen, biochemical, fluorescence, single-stranded DNA substrate, uHTS; DNA dC->dU-editing enzyme APOBEC-3G (Homo sapiens), Q9HC16; recombinant A3G, ssDNA deamination FAM/TAMRA fluorescence; inhibition, % at 20 µM; hit rate 0.28% among 330,000; AID 493012, 2011;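 active = inhibition of at least 40% at 20 µM, with no more than 30% in the related APOBEC3A deaminase screen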;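 also: plate controls were DMSO wells with A3G for no effect and wells lacking A3G enzyme for full effect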
Neddylation inh = inhibitors of cullin neddylation, primary screen, biochemical, TR-FRET, uHTS, NAE and Ubc12. NEDD8-conjugating enzyme Ubc12 (Homo sapiens) + NEDD8-activating enzyme E1 regulatory …. inhibition, % at 25 µM. hit rate 0.58% among 360,000; in the data active = inhibition above about 36%
GC-B act = human GC-B receptor activators, primary screen, HEK293 GC-B cells, cGMP TR-FRET, EC30 CNP; Atrial natriuretic peptide receptor 2 (Homo sapiens), P20594; 0% at EC30 CNP, 100% saturating CNP; activation, % at 10 µM; hit rate 0.11% among 370,000; AID 1920062, 2024;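 active = activation at 10 µM reaching about 35% in either raw or pattern-adjusted values, limit read from the data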
NPR1 activator = GC-A stimulated cGMP production enhancers – HEK293 GC-A cells, cGMP TR-FRET, EC30 ANP, primary screen | Atrial natriuretic peptide receptor 1 (Homo sapiens), P16066 | 0% at EC30 ANP, 100% saturating ANP | activation, % at 10 µM | hit rate 0.14% among 370,000; in the data active = activation above about 40%
PfGluPho inh = PfG6PD enzyme inhibitors, primary screen, biochemical, fluorescence intensity, uHTS. AID 504690, 2011. PfGluPho enzyme, NADPH resazurin-diaphorase fluorescence. hit rate 0.78% among 350,000. inhibition, % at 20 µM;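 active = inhibition reaching at least a set limit at 20 µM in the primary screen, cut at about 59% in these data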;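 also: 0% = DMSO wells with substrate and 100% = DMSO wells lacking glucose-6-phosphate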
PfGluPho conf = PfG6PD inhibitors, hit retest, confirmation, biochemical, fluorescence intensity, single concentration; inhibition, % at 20 µM; hit rate 34% among 2,400; shares compounds with PfGluPho inh; recombinant PfGluPho, NADPH-diaphorase-resazurin fluorescence;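 active = inhibition of at least 50% at 20 µM in any single replicate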;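 also: 0% = DMSO with substrate and 100% = DMSO lacking glucose-6-phosphate substrate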
Diaphorase 10uM = diaphorase inhibitors and chemical oxidizers, confirmation, counter-screen for P. falciparum G6PD inhibitor project, biochemical, fluorescence intensity, 10 µM NADPH; inhibition, % at 20 µM; AID 504862, 2011; shares compounds with PfGluPho inh; diaphorase-coupled resazurin reduction, NADPH 10 uM; hit rate 39% among 820;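 active = average inhibition reaching 50% or more with the compound at 20 µM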;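 also: resorufin red fluorescence formed as diaphorase reduces resazurin using NADPH; 0% = DMSO with enzyme and 100% = DMSO without enzyme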
Diaphorase 30uM = diaphorase inhibitors and chemical oxidizers, confirmation, counter-screen for P. falciparum G6PD inhibitor project, biochemical, fluorescence intensity, 30 µM NADPH; shares compounds with PfGluPho inh; Diaphorase/resazurin coupled assay, resorufin fluorescence; inhibition, % at 20 µM; hit rate 29% among 820; AID 504863, 2011;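 active = inhibition averaging 50% or more, tested at 20 µM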;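 also: 0% = DMSO with enzyme and 100% = DMSO wells lacking diaphorase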
* marks the source's active call; other numbers are inactive results; x = not tested or not shown.

SMILES | A3A deaminase | APOBEC3G inh | Neddylation inh | GC-B act | NPR1 activator | PfGluPho inh | PfGluPho conf | others
CN(CCO)c1cccc2c1S(=O)(=O)N(Cc1cn(Cc3ccccc3C(F)(F)F)nn1)Cc1ccccc1O2 | x | x | x | 8 | 1 | x | x
O=[N+]([O-])c1ccc(-[n+]2ccc3ccccc3c2)c([N+](=O)[O-])c1 | -3 | -6 | -4 | 3 | -4 | 94* | 67* | Diaphorase 10uM=38;Diaphorase 30uM=50
CCOC(=O)c1ccc(/[N+]([O-])=C/c2ccccc2)cc1 | 3 | 13 | -24 | 8 | -2 | 90* | 97* | Diaphorase 10uM=49;Diaphorase 30uM=8
Cc1cccc(NC(=O)CCOc2ccccc2)c1C | -3 | -6 | 5 | 0 | 0 | -9 | x
O=C(Nc1ccc(N2CCOCC2)c(Cl)c1)c1ccc(Br)o1 | -2 | -3 | -6 | -1 | 2 | 82* | 37
Cc1ccc(SC2=C(Sc3ccc(C)cc3)C(=O)c3ccccc3C2=O)cc1 | 3 | -4 | -4 | 6 | 10 | 90* | 62* | Diaphorase 10uM=20;Diaphorase 30uM=-1
CO[C@H]([C@H](C)/C=C/N(C)C=O)[C@@H](C)C(=O)CC[C@H](C)[C@H](O)[C@H](C)[C@H]1OC(=O)/C=C/C(C)=C/C[C@H](O)C[C@@H]2C=CC[C@@H](C[C@H](OC)[C@@H](C)[C@@H](OC)C[C@@H](OC)[C@@H]1C)O2 | x | x | x | -32 | -27 | x | x
Oc1ccc(NCc2ccccc2OCc2ccccc2)cc1 | 6 | 11 | -4 | -2 | 3 | 73* | 50* | Diaphorase 10uM=-10;Diaphorase 30uM=-16
COC(=O)[C@]12C[C@H](CC(=O)N3CCN(C(=O)C4CC4)CC3)C(=O)N(CCc3ccc(OC)c(OC)c3)C1=C[C@H](C1CCCC1)O[C@@H]2C | x | x | x | 13 | 3 | x | x
Oc1cc2c(cc1O)[C@H]1c3ccc(O)c(O)c3OC[C@@]1(O)C2 | -2 | 59* | -17 | -2 | -4 | 113* | 98* | Diaphorase 10uM=56*;Diaphorase 30uM=30
C=CCN=C1NC(CCc2ccccc2)C(C(=O)OC)=C(C)N1C (configuration not stated) | x | x | x | -3 | -5 | x | x
CCN(Cc1ccccc1)C(=O)c1ccc(SC)cc1OC | 3 | 1 | -1 | -3 | -8 | -11 | x
CCCCC1C(=O)N(c2ccccc2)N(c2ccc(O)cc2)C1=O (configuration not stated) | -2 | -1 | -3 | 0 | 5 | 78* | 54* | Diaphorase 10uM=-26;Diaphorase 30uM=-36
CCOC(=O)/C(=N/Nc1ccc(OC)cc1)N1CCCc2ccccc21 | -5 | -14 | 2 | -2 | 0 | 112* | 58* | Diaphorase 10uM=56*;Diaphorase 30uM=51*
O=C(Cc1c[nH]c2ccccc12)Nc1ccc(Nc2cccnc2)c(-c2cc(F)cc(F)c2)c1 | x | x | x | -7 | -3 | x | x
O=C(/C=C/c1ccccc1)Nc1scc(-c2ccccc2)c1C(=O)O | x | x | -6 | 1 | 1 | 61* | 26
Oc1c(I)cc(I)c2cccnc12 | 18 | -5 | -13 | 2 | 2 | 65* | 5
Cc1cc(-n2c(C)cc(C(=O)CSc3nnnn3-c3ccccc3)c2C)no1 | -3 | -3 | -5 | 0 | 0 | 12 | x
COc1ccc2cc(CN(Cc3ccco3)C(=S)NCC3CCCO3)c(=O)[nH]c2c1 (configuration not stated) | 0 | -5 | -2 | 10 | 8 | 67* | 14
COc1ccc(NCc2cc3cc(OC)ccc3[nH]c2=O)cc1 | 3 | 3 | 21 | x | x | 73* | 26
COC(=O)[C@]12C[C@H](CC(=O)N3CCCCC3)C(=O)N(CCc3ccc(OC)c(OC)c3)C1=C[C@H](COCc1ccccc1)O[C@@H]2C | x | x | x | 3 | 7 | x | x
Cc1nn(C)c(C(=O)N/N=C/c2cccc(Oc3ccccc3)c2)c1Br | -1 | 2 | -13 | 4 | -3 | 145* | 89* | Diaphorase 10uM=80*;Diaphorase 30uM=71*
S=c1[nH]nc(-c2cc(-c3ccco3)[nH]n2)n1-c1ccccc1Cl | 41 | 78 | 16 | 1 | 1 | 49 | x
Cc1ccc(Cc2c(-c3ccc(Br)cc3)nc3cc(C)ccn23)cc1 | x | x | -11 | 46* | 34 | 109* | 14
COc1ccc(C)cc1Nc1n[n+](-c2ccccc2)c(-c2c(Cl)cccc2Cl)s1 | -1 | -7 | x | -11 | -15 | 73* | 40
SMILES | A3A deaminase | APOBEC3G inh | Neddylation inh | GC-B act | NPR1 activator | PfGluPho inh | PfGluPho conf | others
COc1ccc2[nH]c(=S)[nH]c2c1 | -2 | 21 | -3 | 4 | 2 | -8 | x
COC(=O)CCCC1=CC2=CC(=O)C(C)(OC(=O)c3cccs3)C(=O)C2=CN1Cc1ccco1 (configuration not stated) | 27 | 6 | -37 | -2 | 1 | 73* | 31
O=c1[nH]c2ccc(NS(=O)(=O)c3ccc(F)c(Cl)c3)cc2[nH]1 | 3 | -3 | 0 | 1 | 2 | 63* | 16
CC1=CC(=O)C(Sc2ccc(C)cc2)=CC1=O | x | x | 2 | 12 | 29 | 124* | 109* | Diaphorase 10uM=90*;Diaphorase 30uM=64*
COc1ccc(NC(=O)/C(C#N)=C/c2ccc(-c3ccccc3C(=O)O)o2)cc1 | -5 | -11 | -29 | 0 | 0 | -21 | x
CC1=CC(C)(C)N2C(=O)C(=Nc3ccc(O)cc3)c3cccc1c32 | 4 | 16 | -9 | -6 | -2 | 94* | 23
O=C(CCl)NCCN1C(=O)S/C(=C\c2cccnc2)C1=O | 4 | 13 | -39 | x | x | 72* | 66* | Diaphorase 10uM=-29;Diaphorase 30uM=-9
